Compound activity as filed in PubChem BioAssay.
JMJD2A Tudor = JMJD2A Tudor domain (human) inhibition; O75164; AlphaScreen JMJD2A-Tudor / H3K4me3 peptide binding; Potency, µM (highest dose often 114 µM), hits mostly inhibitors; 4.4% of 390,000 active; AID 504339; note: nearly all actives have a fitted effect of over 50% in size
Sfp inh = Sfp phosphopantetheinyl transferase inhibition; Biochemical Sfp PPTase activity, qHTS; Potency, µM, most hits filed as inhibitors; 3.5% of 310,000 active; AID 1490;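 note: the enzyme is Sfp with the accession as filed and its product quenches rhodamine fluorescence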
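With Hepes-Na pH 7.6 buffer containing 10 mM MgCl2, Sfp (15 nM) modified BHQ-2-YbbR (12.5 uM) using rhodamine-CoA (5 uM). Two reads 30 minutes apart at 525/598 nm yielded each well's rate.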
BAZ2B block = blocks human BAZ2B; 4.4% of 360,000 active; Q9UIF8; Potency, µM (series often up to 114 µM), actives largely listed as inhibitors; AlphaScreen BAZ2B-H3K14Ac peptide displacement; note: nearly all actives have a fitted effect of over 60% in size
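Multi-concentration screen (max 110 uM) measuring displacement of acetylated histone H3 peptide from BAZ2B by AlphaScreen, using 50 nM protein, 50 nM peptide and 10 ug/mL streptavidin donor plus Ni-chelate acceptor beads.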
HP1b chromo inh = blocks HP1-beta chromodomain binding to methylated histone tails | P83916 | AlphaScreen HP1-beta / biotin-H3K9me3 peptide binding | Potency, µM (titrated, usually from 114 µM), actives largely listed as inhibitors | 0.56% of 390,000 active; note: nearly all actives have a fitted effect of over 70% in size
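AlphaScreen: HP1-beta (50 nM) preformed 30 min with biotin-H3(1-18)K9me3 peptide (50 nM) in PBS pH 7.4, 0.01% Tween-20. Compound added for 30 min at RT, then streptavidin donor/nickel chelate acceptor beads (10 ug/mL) for 30 min.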
G9a block = inhibitors of human histone lysine methyltransferase G9a. Q96KQ7. G9a H3K9 monomethylation, AlphaScreen, 2 h. Potency, µM (doses to about 102 µM), hits mostly inhibitors. 8.8% of 350,000 active. AID 504332; note: nearly all actives have a fitted effect of over 75% in size
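Chemiluminescent proximity detection of H3K9 monomethylation, read after 10 min bead incubation in the dark. Reaction: 20 nM G9a, 500 nM biotin-H3K9 peptide, 20 uM SAM cofactor, 2 h, room temperature, following 15 min enzyme-compound preincubation.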
ALOX12 inh = blocks human arachidonate 12S-lipoxygenase; P18054; 1.1% of 580,000 active; purified 12hLO, xylenol orange hydroperoxide absorbance; AID 1671190; Potency, µM (doses to about 108 µM), actives largely listed as inhibitors
Target sequence (P18054 whole entry, looked up): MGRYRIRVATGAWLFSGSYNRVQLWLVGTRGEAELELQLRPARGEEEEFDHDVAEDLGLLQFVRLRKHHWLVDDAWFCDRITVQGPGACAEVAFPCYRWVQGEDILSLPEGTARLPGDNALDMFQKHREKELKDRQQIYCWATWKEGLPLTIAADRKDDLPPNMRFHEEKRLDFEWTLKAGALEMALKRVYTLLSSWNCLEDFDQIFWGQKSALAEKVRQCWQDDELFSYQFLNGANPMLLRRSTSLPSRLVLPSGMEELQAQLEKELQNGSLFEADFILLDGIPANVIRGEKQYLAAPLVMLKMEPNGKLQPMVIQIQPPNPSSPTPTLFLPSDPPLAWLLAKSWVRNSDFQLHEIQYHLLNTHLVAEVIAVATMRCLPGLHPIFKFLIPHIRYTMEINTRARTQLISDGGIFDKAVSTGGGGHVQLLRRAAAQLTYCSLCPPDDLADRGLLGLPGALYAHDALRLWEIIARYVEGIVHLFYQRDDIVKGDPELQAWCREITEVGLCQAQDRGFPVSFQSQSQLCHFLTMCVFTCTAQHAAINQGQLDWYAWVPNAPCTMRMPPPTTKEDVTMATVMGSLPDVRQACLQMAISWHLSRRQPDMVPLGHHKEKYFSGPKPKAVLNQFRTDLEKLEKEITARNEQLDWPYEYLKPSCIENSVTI
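Hydroperoxide product was detected by ferrous iron/xylenol orange as the 573 to 405 nm absorbance ratio. Arachidonic acid at 40 uM (final) was turned over for 30 min at room temperature by 150 nM human 12hLO, pH 7.0 Hepes buffer, after 15 min compound preincubation.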
A number is an active result; i = inactive; ? = inconclusive; nt = not tested or not shown; [ ] = dose if it differs, or a comment. The list is not random: actives were taken first. Their share in the collection is about 8.7%. Calls come from the whole dose curve; as a rule, active = well fitted curve in the direction sought with a large enough effect; inconclusive = small, poorly fitted or top-dose-only effect, or another doubt; inactive = no such curve, though single readings can be large; an effect the other way counts as inactive or inconclusive.

SMILES | JMJD2A Tudor | Sfp inh | BAZ2B block | HP1b chromo inh | G9a block | ALOX12 inh
COc1ccc(CSC(=S)NNc2ccccc2)cc1 | nt | nt | nt | nt | nt | 22µM
COc1ccc(C)cc1NC(=O)COc1ccc(-c2nnc3n2CCCC3)cc1 | nt | nt | nt | nt | nt | i
O=C(CSc1nnnn1C1CCCCC1)N1CCCC1 | i | i | i | i | i | i
CCOc1ncccc1C(=O)OCc1cc(=O)oc2c(C)c(C)ccc12 | i | i | i | i | i | i
Oc1ccccc1C(Nc1nccs1)c1ccc2cccnc2c1O (stereo not drawn) | 35µM | i | 28µM | i | nt | i
CCn1c2c(c(=O)[nH]c1=O)C(c1ccc(C(=O)O)cc1)C1=C(N2)c2ccccc2C1=O (stereo not drawn) | nt | nt | nt | nt | nt | i
COc1cc(NC(=O)c2cnc(NCc3ccc4c(c3)OCO4)nc2C)cc(OC)c1 | nt | nt | nt | nt | nt | i
Cc1ccc(O)c(CN2CC[C@@H](c3ccc(F)cc3)[C@H](O)C2)c1 | nt | nt | nt | nt | nt | i
CC(C)c1cc(=O)oc2cc(OCC(=O)NC3(C#N)CCCCC3)ccc12 | nt | nt | nt | nt | nt | i
CCC(NC(=O)c1csc(C)c1-c1ccccc1)c1ccc(C(C)C)cc1 (stereo not drawn) | nt | nt | nt | nt | nt | i
CSc1ccccc1OCc1cc(C(=O)N2CCc3[nH]cnc3C2c2ccccn2)no1 (stereo not drawn) | 18µM | i | 56µM | ? | ? | i
CC1CCN(C(=O)Cn2cc(S(=O)(=O)CC(=O)N3CCOCC3)c3ccccc32)CC1 | i | nt | nt | i | nt | i
CCCC(CCC)C(=O)Nc1cccc(-c2nc3cccnc3s2)c1C | ? | nt | ? | i | ? | ?
COc1cccc(-c2noc(CC3CCN(C(=O)c4cccc(Cl)c4)CC3)n2)c1 | nt | nt | nt | nt | nt | i
COc1ccc([C@H]2C(C#N)=C([S-])N[C@](C)(O)[C@@H]2[n+]2ccccc2)cc1 | 56µM | 25µM | i | i | 14µM | i
CCN(C)c1cc2c(c3c1ccn3C)C1CCC2C1 (stereo not drawn) | nt | nt | nt | nt | nt | i
OC(CN1CCNCC1)Cn1c2ccccc2c2ccccc21 (stereo not drawn) | i | i | i | i | 50µM | ?
Cc1ccc(NC(=S)NC(=O)c2ccc(F)cc2)cc1S(=O)(=O)Nc1cccc(Cl)c1 | i | i | ? | i | ? | 13µM
CCOC(=O)c1cc(-c2ccccc2)n(CCC(=O)NC(C)CC)c1C (stereo not drawn) | i | i | i | i | i | i
COC(=O)c1cc(C(=O)Nc2cc(C)ccn2)cc([N+](=O)[O-])c1 | i | i | i | i | 50.1µM | i
CC1CCCCN1CC(=O)Nc1ccc(N2CCCCCC2)cc1 (stereo not drawn) | 1.4µM | 45µM | 11µM | 22µM | 3.2µM | ?
COc1ccc(C2NN=C(c3ccc(C)cc3)S2)cc1OC (stereo not drawn) | i | ? | i | i | 13µM | i
Cc1c(CCC(=O)N2CCCC2)c(=O)oc2cc(O)ccc12 | nt | nt | nt | nt | nt | i
COc1ccc(S(=O)(=O)N(C(C)=O)c2ccc(OC(C)=O)c3ccccc23)cc1[N+](=O)[O-] | i | i | i | i | 79.4µM | i
CCNc1ccc(N=Nc2c(C)n(C)n(-c3ccccc3)c2=O)cc1 | i | i | 32µM | i | ? | ?
SMILES | JMJD2A Tudor | Sfp inh | BAZ2B block | HP1b chromo inh | G9a block | ALOX12 inh
N#C/C=C1/NC(=O)c2ccccc2S1 | i | i | ? | i | 45µM | i
Cc1cc(C)cc(OCCN2CCOCC2)c1 | 28µM | i | i | ? | 11µM | ?
Oc1cccc(/C=C/c2nc3cc(Cl)ccc3o2)c1 | nt | nt | nt | nt | nt | i
CCCS(=O)(=O)Nc1ccc(N2CCCCC2)c(S(=O)(=O)Nc2ccccc2OC)c1 | i | nt | i | i | 11.2µM | 31.6µM
CN(C)C(CNC(=S)NC(C)(C)CC(C)(C)C)c1ccccc1 (stereo not drawn) | nt | nt | nt | nt | nt | i
Cc1ccc(-n2cc(CNCCN3CCOC3=O)c(-c3ccc(F)cc3)n2)cc1 | i | ? | i | i | i | i
S=C(NCCN1CCOCC1)N/N=C/c1cccs1 | i | i | i | i | i[2.33 µM] | i
CC(=O)Oc1cc(C)c(OC(C)=O)c2ccccc12 | nt | i | nt | nt | i | i
O=C(Nc1ncn[nH]1)c1ccc(Cl)c(Cl)c1 | i | nt | i | i | ? | i
COc1ccc(C(=O)N(Cc2ccc(N(C)C)cc2)CC2CCCO2)cc1 (stereo not drawn) | ? | nt | ? | i | 11.2µM | i
COCCN(C(=O)CSc1nnc(-c2ccc(C(C)(C)C)cc2)n1N)c1c(N)n(CC(C)C)c(=O)[nH]c1=O | i | nt | i | i | 39.8µM | i
COc1ccc(C2CC(c3ccc4ccccc4c3)=NN2C(=O)COC(=O)C2CCC(=O)N2)cc1 (stereo not drawn) | ? | i | 35µM | i | ? | i
COc1ccc(NC(=O)N2C[C@@H](F)[C@@H](OCc3nc4ccccc4[nH]3)C2)cc1 | nt | nt | nt | nt | nt | i
Cc1nc(SCC(=O)NCc2ccco2)nc(C)c1C | i | 50µM | i | i | ? | i
O=C(c1cnccn1)N1CCc2ccccc2C1 | i | i | i | i | i | i
O=C(Cn1c(NCCCO)nc2ccccc21)c1ccc(Cl)cc1 | i | i | i | i | nt | ?
OC(CNC/C=C/c1ccccc1)c1ccccc1 (stereo not drawn) | nt | nt | nt | nt | nt | i
C=CCn1cn[nH]c1=S | ? | ? | ? | i | 13µM | i
O=C(/C=C/c1ccco1)c1cccc([N+](=O)[O-])c1 | 35µM | nt | nt | ? | nt | 25µM
COc1ccccc1-c1nc(C#N)c(N2CCN(Cc3ccccc3)CC2)o1 | ? | ? | 28.2µM | 14.1µM | ? | i
Cc1sc2ncnc(SCC(=O)NC(=O)NCc3ccco3)c2c1C | i | i | ? | i | 50µM | i
CCCCCC(=O)NC(NC(=S)Nc1ccc(S(N)(=O)=O)cc1)C(Cl)(Cl)Cl (stereo not drawn) | i | i | i | i | ? | ?
CN(C)c1ccc(-c2nc(-n3ccnc3)c3ccccc3n2)cc1 | nt | i | nt | nt | i[0.501 µM] | ?
Cc1ccc(NCc2cccn2-c2nnc(N3CCCCCC3)s2)cc1 | ? | nt | i | i | i | i
O=C(CCN1CCOCC1)NNC(=S)NC(=O)c1ccccc1 | 18µM | 45µM | nt | i | 11µM | i
SMILES | JMJD2A Tudor | Sfp inh | BAZ2B block | HP1b chromo inh | G9a block | ALOX12 inh
Cc1ccc(C)n1C1C(=O)N(C)c2ccc(Cl)cc21 (stereo not drawn) | nt | nt | nt | nt | nt | 44.7µM
C/C(=N\Nc1ccc(S(=O)(=O)Nc2ccc(Cl)cc2)cc1[N+](=O)[O-])c1ccc(N2CCOCC2)cc1 | 5µM | i | 7.9µM | ? | 8.9µM | i
Cc1nc2ccccc2c2oc(C(=O)N3CCC(N4CCCCC4)CC3)cc12 | i | i | i | i | 70.8µM | nt
CCN1CCN(c2nc3ccccc3nc2C(C#N)S(=O)(=O)c2cccc(C)c2)CC1 (stereo not drawn) | nt | nt | nt | nt | nt | 14µM
CCOC(=O)c1c(CCl)nc2ccccc2c1-c1ccccc1 | i | i | i | i | ? | ?
O=c1[nH]c(=O)c2nc(-c3ccc(Cl)cc3)cnc2[nH]1 | i | i | i | ? | ? | ?
